Assay results taken from the supplement of paper PMC3334620.
Whole data set: some 33,000 sequences, median “E-score (-0.5 to 0.5)” near -0.035, cut for the highest 2% near 0.35. The full list was thinned out, with the highest values kept by preference.

Biological target: T1, Pdr3 (UniProt P33200)
T1 sequence: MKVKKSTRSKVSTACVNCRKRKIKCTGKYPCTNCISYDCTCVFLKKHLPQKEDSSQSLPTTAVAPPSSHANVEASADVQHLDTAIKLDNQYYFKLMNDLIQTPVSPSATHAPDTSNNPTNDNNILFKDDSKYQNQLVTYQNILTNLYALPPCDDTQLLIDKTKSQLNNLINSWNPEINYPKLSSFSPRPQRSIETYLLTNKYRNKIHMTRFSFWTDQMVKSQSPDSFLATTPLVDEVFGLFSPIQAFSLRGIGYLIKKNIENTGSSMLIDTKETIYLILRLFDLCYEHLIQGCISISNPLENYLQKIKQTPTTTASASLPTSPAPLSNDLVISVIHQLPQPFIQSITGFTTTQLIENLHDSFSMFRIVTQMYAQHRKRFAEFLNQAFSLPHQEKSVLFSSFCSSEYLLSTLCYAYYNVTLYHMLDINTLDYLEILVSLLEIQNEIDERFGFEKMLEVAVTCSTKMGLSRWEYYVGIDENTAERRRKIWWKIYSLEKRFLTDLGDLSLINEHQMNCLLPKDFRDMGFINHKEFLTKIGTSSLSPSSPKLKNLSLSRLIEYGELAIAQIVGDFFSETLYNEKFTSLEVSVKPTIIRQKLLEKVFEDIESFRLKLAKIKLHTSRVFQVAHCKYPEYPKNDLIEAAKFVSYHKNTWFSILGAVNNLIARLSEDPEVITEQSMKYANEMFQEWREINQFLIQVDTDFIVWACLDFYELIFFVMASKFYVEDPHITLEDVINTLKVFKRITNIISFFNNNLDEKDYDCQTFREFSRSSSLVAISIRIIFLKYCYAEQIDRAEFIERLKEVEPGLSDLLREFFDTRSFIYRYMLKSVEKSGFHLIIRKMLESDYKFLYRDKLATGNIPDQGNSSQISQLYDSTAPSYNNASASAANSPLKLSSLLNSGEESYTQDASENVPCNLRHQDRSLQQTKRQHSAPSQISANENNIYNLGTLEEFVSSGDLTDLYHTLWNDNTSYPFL
Test: PBM E-score (8-mer binding enrichment) (E-score (-0.5 to 0.5)); higher = stronger / more preferred TF binding
Settings: protein concentration: 200 nM; construct: GST-full length
Outline: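 Yeast transcription factors, full-length or as DNA-binding domains, were expressed with a GST tag using PURExpress in vitro transcription/translation. At about 100-200 nM they were applied to universal all-10-mer Agilent arrays, double-stranded by primer extension on fresh or once-stripped slides. Fluorescent anti-GST detected bound protein, and masliner normalised the scans. E-scores for ungapped eight-base words, pooled with reverse complements, came from the Universal PBM Analysis Suite.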

Row | Sequence | PBM E-score
1 | CCGCGCGA | 0.303
2 | GGCCGATA | 0.0764
3 | CCGGGTAA | 0.397
4 | ATCAAAGC | 0.0706
5 | ACTCCGGC | 0.315
6 | ACGGACCG | 0.309
7 | AAAACCCG | 0.319
8 | TACGGAGA | 0.178
9 | TCGAGGCA | -0.123
10 | AACGGAAT | 0.468
11 | AATTCCGA | 0.423
12 | CGCGCCCG | 0.23
13 | CCAGGAAA | -0.0248
14 | CCGAGCCG | 0.359
15 | CGGTGCCA | -0.115
16 | AGCCTTAG | -0.37
17 | AGGAAGCA | -0.16
18 | ACCGGACA | 0.206
19 | GCGGCGCC | 0.353
20 | CGCCGACG | 0.0962
21 | CGAACTTA | 0.0051
22 | AGTTCAAG | 0.0398

Row | Sequence | PBM E-score
23 | TGCCGGCA | 0.385
24 | ATTACGGG | -0.0819
25 | GCGGAAAA | 0.397
26 | AAGAGCAG | -0.0681
27 | ACAAGGTG | -0.125
28 | GAAACTCC | 0.0961
29 | GAAGGGCC | 0.00364
30 | GGTTCCCA | -0.0344
31 | CGCGGAGC | 0.445
32 | GCAAGCCC | -0.0061
33 | CCGGAGAA | 0.385
34 | AGAGAGTC | -0.249
35 | CATGCCGA | 0.248
36 | CCACGGAA | 0.484
37 | GATCCAAA | 0.064
38 | GCGGACCC | 0.336
39 | CTCGGACA | 0.285
40 | ACGCCCAA | 0.00636
41 | TCGCTTCA | -0.114
42 | TCCGTCAA | 0.375
43 | CCTTTTAG | -0.291
44 | CCACCGGA | 0.428

Row | Sequence | PBM E-score
45 | ACTACCGA | -0.0714
46 | GTCCGGGA | 0.353
47 | CTGAACTC | -0.215
48 | AACGAACT | -0.245
49 | ACGTCAAG | -0.311
50 | AGCCGGCT | 0.315
51 | ACGCAAGT | -0.255
52 | AAAAGATC | -0.0361
53 | CACCAAAA | -0.054
54 | CCTCCGAA | 0.152
55 | AGGAAAAG | 0.0387
56 | CCCGCCCA | 0.231
57 | AAAGTTAC | -0.127
58 | CACTAGCG | -0.0368
59 | ACTGAGCG | -0.185
60 | AAAGTTCC | 0.2
61 | AACTTCCG | 0.388
62 | CTATTGAC | -0.153
63 | ACCGCGCC | 0.128
64 | ACATGCTG | -0.158
65 | TATCGCGA | 0.258
66 | GGGAATGA | 0.219

Row | Sequence | PBM E-score
67 | GGCCGGGA | 0.39
68 | AGGGAAGC | -0.0866
69 | CCGAAAGC | 0.136
70 | AATGGAGG | 0.0106
71 | AAATAGGT | -0.15
72 | CGGCGGAA | 0.456
73 | AACCGGAG | 0.326
74 | AGCTAGTC | -0.0629
75 | GTTCCACA | 0.0178
76 | AGCTAAAT | -0.165
77 | AGCCCAAT | -0.194
78 | CCCGGAAA | 0.449
79 | AAGCGATC | 0.0113
80 | CCACGGAG | 0.429
81 | GCAGACAA | 0.0426
82 | ACAATGCT | -0.171
83 | ACCGGGCG | 0.0259
84 | TCCGGTAA | 0.307
85 | GCTTCCTA | -0.205
86 | CGGTCGAA | 0.0584
87 | ACGGAAAC | 0.452
88 | CCTTTAGA | -0.22

Row | Sequence | PBM E-score
89 | TGGCGTAA | -0.263
90 | CTCTCGTA | -0.00771
91 | GATCCCGA | 0.317
92 | GCGGAGCA | 0.304
93 | CCCGCCCC | 0.357
94 | ATGGAATA | 0.205
95 | GCCCGGCA | 0.225
96 | GCCTCGGA | 0.308
97 | AGCATAAG | -0.0742
98 | GGTTCCGA | 0.476
99 | GACGGGAA | 0.203
100 | GATCCGTA | 0.336
101 | ACAGTAAA | -0.0539
102 | AGCTTCGA | -0.102
103 | ACCTCGGA | 0.357
104 | GGCTAAGA | -0.0826
105 | ATTACGGC | 0.0318
106 | AAAATGAG | -0.188
107 | CGGATCAG | 0.334
108 | ATCGCCGA | 0.154
109 | CGATTCCA | 0.112
110 | CTTTTTTA | -0.0672
